DT40 TDP1 CPT – DT40-hTDP1 cell growth loss with CPT; 420,000 tested, 12% active; Potency, µM (highest dose often 46.2 µM), without a hit: at the highest dose activity change, negative = growth inhibition, usual class: inhibitors; chicken DT40 Tdp1-/-;hTDP1 cells + 20 nM CPT, ATP luminescence, 48 h; AID 686979; also: % is scaled to controls: 0 for no effect and ±100 for the full control effect; nearly all actives have a fitted effect of over 55% in size
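Chicken DT40 Tdp1-/- cells complemented with human TDP1, 400 cells/well, exposed to compounds plus 20 nM camptothecin for at least 48 h at 37 C; viability read as ATP content by CellTiter-Glo luminescence.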
ClpP mod – qHTS Assay for Activators of ClpP. ATP-dependent Clp protease proteolytic subunit (Bacillus subtilis (strain 168)), P80244. purified B. subtilis ClpP, FRET peptide cleavage, 20 min. Potency, µM (highest dose often 57.5 µM), for the others: at the highest dose activity change, negative = active. 340,000 tested, 1.9% active. AID 651965, 2013; active = well fitted falling curve with a large enough effect; inconclusive = small, poorly fitted or top-dose-only effect; inactive = no such curve, though single readings can be large or run the other way; also: the source files actives as falling curves though it sought activators and does not explain the sign; nearly all actives have a fitted effect of over 65% in size
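FRET quenching reversal measured ClpP activation: 10 microg/mL B. subtilis ClpP at pH 8 with the FRET-FV decapeptide, read at 430 nm after 320 nm excitation. The 20-min minus 0-min signal was scaled between DMSO/no-enzyme wells and ADEP (5.8 microM final).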
TDP1 cell noCPT – qHTS for Inhibitors of human tyrosyl-DNA phosphodiesterase 1 (TDP1): qHTS in cells in absence of CPT. DT40 Tdp1-/- hTDP1 cells, no CPT, ATP luminescence, 48 h. Potency, µM (doses to about 46.2 µM), for the others: at the highest dose activity change, negative = growth inhibition, usual class: inhibitors. 420,000 tested, 15% active; also: % is scaled to controls: 0 for no effect and ±100 for the full control effect; nearly all actives have a fitted effect of over 55% in size
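No-CPT arm: Tdp1-/-;hTDP1 DT40 cells (400/well) plus compounds, incubated ≥48 hr at 37 °C. Readout CellTiter-Glo luminescence.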
TDP1 inh – blocks human tyrosyl-DNA phosphodiesterase 1; Q9NUW8; recombinant TDP1, AlphaScreen DNA substrate cleavage; Potency, µM (titrated, usually from 130 µM), for the others: at the top dose activity change, negative = inhibition, most hits filed as inhibitors; 350,000 tested, 0.28% active; also: % is scaled to controls: 0 for no effect and ±100 for the full control effect; nearly all actives have a fitted effect of over 40% in size
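Recombinant E. coli-expressed Tdp1 (1 nM) preincubated with compound 15 min at RT, then 5'-biotin/3'-phosphotyrosine-FITC DNA substrate (15 nM) added for 5 min. AlphaScreen beads (10 ug/ml) added, 10 min RT; tyrosine-FITC cleavage read as signal loss.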
* = called active by the depositor; ? = inconclusive; / = not tested or not shown; ! = not confirmed by another sample; [ ] = another dose, or the depositor's remark. Only some compounds are listed: those with a hit (about 17% of all), similar ones and a draw of the others. Unless noted, calls follow the shape of the dose curve; as a rule, active = well fitted curve in the direction sought with a large enough effect; inconclusive = small, poorly fitted or top-dose-only effect, or another doubt; inactive = no such curve, though single readings can be large; an effect the other way counts as inactive or inconclusive. Potency is read from the fitted curve at half-maximal effect.

SMILES	DT40 TDP1 CPT	ClpP mod	TDP1 cell noCPT	TDP1 inh
COc1cc(-c2ccc(C)cc2)cc2c1OCCN(C(=O)CCn1ccc(C)n1)C2	0%[9.04 µM]	/	?	/
COc1cc(C)c(CN2CCC3(CCC(CNC(=O)c4ccnn4C)O3)CC2)cc1C (centres undefined)	16µM*	/	-28%	/
CC(C)n1nc(C(=O)NNC(=O)c2ccncc2)c2ccccc2c1=O	-6%	-3%	-20%	2%
COc1cccc(OC)c1C(=O)NC1C(=O)N2C1SC(C)(C)C2C(=O)O (centres undefined)	/	/	/	-15%[56.1 µM]
COc1ccc(S(=O)(=O)N2CCCC2)cc1C(=O)N1CCCCC1	-2%	-5%	-1%	2%
Nc1sc2c(c1C(=O)NCCc1ccccc1)CCCC2	?	-3%	15µM*	/
Cc1cccc(-c2sc(Nc3ccccc3)n[n+]2-c2ccccc2)c1	?	1%	?	3%
CC(C)C[C@H]1CN=C(Nc2ccccc2)N1CC1CCC(C(C)(C)C)CC1 (some centres undefined)	5.8µM*	2%	6.5µM*	1%
Cc1ccc2nc(NC(=O)C3CCN(S(=O)(=O)c4cc([N+](=O)[O-])ccc4Cl)CC3)sc2c1	9.2µM*	-5%	6.5µM*	-5%
CCC(=O)N(Cc1cc2cc(OC)ccc2[nH]c1=O)c1ccccc1OC	?	4%	?	/
COc1ccc(OC)c(C2C(C(=O)Nc3ccc(C)cc3C)=C(C)Nc3c(C(=O)Nc4ccc(F)cc4)cnn32)c1 (centres undefined)	?	?	?	5%
FC(F)Oc1ccc(-n2cc(-c3ccccc3)[n+]3c2CCCCC3)cc1	5.2µM*	-2%	5.8µM*	0%
COc1ccc(OC)c(NC(=O)/C=C/c2ccc(S(=O)(=O)N3CCOCC3)cc2)c1	26µM*	0%	?	-7%
CN(C)C(=S)Nc1cccc(C(F)(F)F)c1	26µM*	1%	?	1%
CCOc1ccc(NC(=O)c2cc(S(=O)(=O)N3CCCCC3)c[nH]2)cc1	0%	-3%	-19%	3%
COc1ccc(N2C(=O)CC(SCC(=O)O)C2=O)cc1 (centres undefined)	-28%	-1%	-22%	0%
Cc1onc(-c2ccccc2Cl)c1C(=O)NC(=S)NCC(=O)c1ccccc1	-16%	-3%	1%	-1%
COc1ccccc1CNC(=O)c1cc(S(=O)(=O)N2CCCCCC2)cn1C	-10%	1%	-17%	8%
COc1cc(N(C)C)ccc1/C=C1\C=Cc2ccccc21	?	0%	16µM*	/
Cc1ccccc1Cn1cc(CCC(=O)NC(C)c2ccccc2)c2ccccc21 (centres undefined)	13µM*	?	23µM*	10%
COc1ccccc1OCC(=O)/C=C1/N(C)c2ccccc2C1(C)C	16µM*	/	21µM*	-8%
Cc1ccc(-n2ncc(C(=O)Nc3c(Cl)cccc3Cl)c2C2CCNCC2)cc1	?	2%	?	-3%
O=C(c1cccc(F)c1)N1CCC2(CCCN(c3ccc(-c4ccccc4)cc3)C2)CC1	0%	/	?	/
C=Cc1ccc(Cn2c(C(=O)O)c(CNCc3cc(OC)ccc3OC)c3ccc(C)cc32)cc1	?	0%	?	11%
COc1cccc(NC(=O)/C=C\c2ccc(Cl)cc2)c1	30µM*	/	?	9%[56.1 µM]
SMILES	DT40 TDP1 CPT	ClpP mod	TDP1 cell noCPT	TDP1 inh
CCCC(O)c1nc2ccccc2n1CCCOc1ccc(Cl)cc1 (centres undefined)	3.7µM*	2%	3.3µM*	9%
CN1CCN(c2ccc(NC(=O)c3ccc(C(F)(F)F)cc3)cn2)CC1	-11%	/	-18%	-3%
Fc1ccc(Nc2c(-c3ccco3)nc3ccccn23)cc1	15µM*	28µM*!	5.8µM*	12%
CCOC(=O)c1c(NC(=O)COc2ccc(Cl)cc2Cl)sc2c1CCCCC2	-4%	2%	-16%	5%[12.3 µM]
Cc1csc2nc(-c3cccc(NC(=O)c4cccc(F)c4)c3)cn12	18µM*	-4%	18µM*	5%
O=C(CCC(=O)N1CCN(c2cccc(Cl)c2)CC1)c1cccs1	?	/	18µM*	-10%
Cc1ccc(OC/C(O)=C(\C#N)c2nc3ccccc3s2)cc1	?	2%	?	-1%
O=C1c2ccccc2N2C(=O)c3ccccc3C2N1Cc1ccccc1 (centres undefined)	?	-13%	?	2%
O=C(CSCC(=O)NN=Cc1ccccc1O)NN=Cc1ccccc1O	5.8µM*	?	5.8µM*	/
CCc1ccc(NC(=O)c2ccc3c(c2)nnn3CC)cc1	10%	-3%	?	5%
COC(=O)c1cc(COc2ccc3c4c(c(=O)oc3c2)CCCC4)c(C)o1	1%	-15%	-25%	-6%
S=c1[nH]c2ccccc2o1	-8%	-5%	-3%	3%
CCOCCC(=O)Nc1ccc2c(c1)c(=O)n(C)n2CC=C(C)C	5.2µM*	5%	2.9µM*	/
COc1cc2nc(N3CCOCC3)nc(NC3CCN(Cc4ccccc4)CC3)c2cc1OC	16µM*	4%	11µM*	/
COc1cccc(C(=O)N2CCC[C@@H]2C(=O)N2CCC[C@@H]2C(=O)NCc2ccccc2Cl)c1	-2%	1%	-12%	/
CCc1cccc(C)c1NS(=O)(=O)c1ccc(-n2cccn2)cc1	16µM*	-3%	26µM*	3%
CCOc1cc(NC(=O)c2ccccn2)c(OCC)cc1NC(=O)c1ccccc1	?	/	21µM*	1%
CCOC(=O)N1CCN(Cc2nc(N)nc(Nc3ccc(Cl)cc3)n2)CC1	-13%	/	?	9%
COc1ccc2[nH]cc(CCNc3ncnc4ccc(-c5cccc(C#N)c5)cc34)c2c1	21µM*	/	?	/
Cc1[nH]c2ccccc2c1C(=O)CSc1nc2cc(S(=O)(=O)N3CCCCC3)ccc2o1	23µM*	-4%	21µM*	6%
CCc1ccccc1N1C(=O)C2CC=CCC2C1=O (centres undefined)	?	1%	16µM*	5%
C=C1C(=O)OC2CC1C(OC(C)=O)CC(C)=CCCC(C)=CCC[C@@]2(C)O (some centres undefined)	2.9µM*	/	3.3µM*	8%[56.1 µM]
COc1cccc(CNc2nc(NC(C)C)nc3ccsc23)c1OC	18µM*	-27%	21µM*	/
Cc1ccc(C)c(S(=O)(=O)N2CCN(C(=O)CNC(=O)c3sc4ccccc4c3Cl)CC2)c1	-18%	-4%	0%	/
O=c1cc2ncc(-c3[nH]ncc3[N+](=O)[O-])cn2[nH]1	2%	-1%	18%	3%
CCN(Cc1ccccc1)C(=O)CCS(=O)(=O)c1ccc2c(c1)NC(=O)CO2	?	0%	5%	1%
CCc1nnc2c(Nc3ccccc3Br)nc3ccccc3n12	-28%	-2%	?	5%
